Experimental data taken from PubChem BioAssay AID1345085 (National Center for Advancing Translational Sciences (NCATS), 2018).
Records with an inconclusive call do not appear. Values without a mark were called inactive. Activity calls are given as the source filed them. Calls follow the shape of the dose curve; as a rule, active = well fitted cell-killing curve with a large enough effect; inconclusive = small, poorly fitted or top-dose-only effect, or effect the other way; inactive = no such curve, though single readings can be large or run the other way.

Each compound was assayed on SW626 (assay: Confirmatory qHTS for gynecologic anti-cancer compounds from libraries of approved drugs and bioactive compounds). Details: gynecologic cancer cell panel viability, ATPlite luminescence, 48 h; series mostly up to 57.6 µM; activity change, negative = viability loss: at the top concentration.
Procedure, shortened: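 Seeding 1,000 cells per well preceded overnight (16 h) attachment, after which 48 h drug treatment across 57.5 uM–0.977 nM (11 points) was applied. Remaining cellular ATP, detected by ATPlite luminescence, defined IC50.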
% is scaled to controls: 0 for no effect and ±100 for the full control effect; potency is read from the fitted curve at half-maximal effect.
Also: nearly all actives have a fitted effect of over 55% in size.

SMILES | activity change, negative = viability loss | Potency
O=C(Nc1cccnc1)N1CCC(Cc2cccc(Oc3ccc(C(F)(F)F)cn3)c2)CC1 | -11.9% | 
OCCNC1CCCc2c1[nH]c1ccc(-c3ccccc3)cc21 (stereo unspecified) |  | 19.3 µM (active)
C[C@]12CCC(=O)C=C1[C@@H]1C[C@@H]1[C@H]1[C@@H]3[C@@H]4C[C@@H]4[C@@]4(CCC(=O)O4)[C@@]3(C)CC[C@@H]12 | -0.458% | 
CC[C@H](Nc1ncnc2nc[nH]c12)c1nc2cccc(F)c2c(=O)n1-c1ccccc1 | -5.07% [at 10.7 µM] | 
Cc1cnc(Nc2ccc(OCCN3CCCC3)cc2)nc1Nc1cccc(S(=O)(=O)NC(C)(C)C)c1 |  | 19.3 µM (active)
CN(Cc1cnc2nc(N)nc(N)c2n1)c1ccc(C(=O)N[C@@H](CCC(=O)O)C(=O)O)cc1 | 39.2% | 
C1CCC(C(CC2CCCCN2)C2CCCCC2)CC1 (stereo unspecified) |  | 27.3 µM (active)
Cc1cc(CN2CCN(c3c(Br)cnc4nc(-c5ccc(N6CCN(C)CC6)cc5)[nH]c34)CC2)no1 |  | 24.3 µM (active)
O=c1[nH]c(=O)n([C@H]2C[C@H](O)[C@@H](CO)O2)cc1Br | -12.2% | 
CCN1C[C@H](C)n2c(c(O)c3c(=O)n(Cc4ccc(F)c(Cl)c4)nc(C(=O)NC)c32)C1=O | 7.26% | 
CNC(=O)c1ccccc1Sc1ccc2c(/C=C/c3ccccn3)n[nH]c2c1 |  | 21.7 µM (active)
COc1c(C)c2c(c(O)c1C/C=C(\C)CCC(=O)OCCN1CCOCC1)C(=O)OC2 | -9.7% | 
CCCCN(CCCC)CC(O)c1cc(Cl)cc2c1-c1ccc(Cl)cc1/C2=C/c1ccc(Cl)cc1 (stereo unspecified) | 5.04% | 
CN(C)CCC(CSc1ccccc1)Nc1ccc(S(=O)(=O)NC(=O)c2ccc(N3CCN(Cc4ccccc4-c4ccc(Cl)cc4)CC3)cc2)cc1[N+](=O)[O-] (stereo unspecified) |  | 7.69 µM (active)
C=CC(=O)Nc1cc2c(Nc3ccc(F)c(Cl)c3)ncnc2cc1OCCCN1CCOCC1 |  | 21.7 µM (active)
CN(C)C/C=C/C(=O)Nc1cc2c(Nc3ccc(F)c(Cl)c3)ncnc2cc1OC1CCOC1 (stereo unspecified) |  | 27.3 µM (active)

SMILES | activity change, negative = viability loss | Potency
CC(C)C[C@H](NC(=O)[C@H](Cc1ccccc1)NC(=O)c1cnccn1)B(O)O |  | 0.0137 µM (active)
NC(=O)c1cccc2cn(-c3ccc([C@@H]4CCCNC4)cc3)nc12 | -13.2% | 
CC(C)C[C@H](NC(=O)[C@H](CCc1ccccc1)NC(=O)CN1CCOCC1)C(=O)N[C@@H](Cc1ccccc1)C(=O)N[C@@H](CC(C)C)C(=O)[C@@]1(C)CO1 |  | 1.09 µM (active)
Cc1ccc(C(=O)N(CCCN)C(c2nc3cc(Cl)ccc3c(=O)n2Cc2ccccc2)C(C)C)cc1 (stereo unspecified) |  | 9.68 µM (active)
Cc1cnc(Nc2ccc(CN3CCOCC3)cc2)nc1Nc1cccc(S(=O)(=O)NC(C)(C)C)c1 |  | 15.3 µM (active)
CC1=C(CO)C(=O)O[C@@H]([C@@H](C)[C@H]2CC[C@H]3[C@@H]4C[C@H]5O[C@]56[C@@H](O)C=CC(=O)[C@]6(C)[C@H]4CC[C@]23C)C1 |  | 5.3 µM (active)
FC(F)(F)c1ccc(/C=C/c2nc(COc3ccc(CCCCn4ccnn4)cc3)co2)cc1 | 5.87% | 
Nc1ncnc2c1ncn2[C@@H]1O[C@H](CO)C[C@H]1O | -5.75% | 
CN1C2CCC1CC(OC(=O)[C@H](CO)c1ccccc1)C2 (stereo partly specified) | -16.8% | 
CN(C)C(CCOc1cccc2ccccc12)c1ccccc1 (stereo unspecified) | -9.38% | 
CN1CCCC(n2nc(Cc3ccc(Cl)cc3)c3ccccc3c2=O)CC1 (stereo unspecified) |  | 27.3 µM (active)
CC[C@]1(O)C[C@H]2CN(CCc3c([nH]c4ccccc34)[C@@](C(=O)OC)(c3cc4c(cc3OC)N(C=O)[C@H]3[C@@](O)(C(=O)OC)[C@H](OC(C)=O)[C@]5(CC)C=CCN6CC[C@]43[C@@H]65)C2)C1 | -23.3% | 
Cc1ccc(C(=O)N(CCCN)C(c2oc3cc(Cl)ccc3c(=O)c2Cc2ccccc2)C(C)C)cc1 (stereo unspecified) |  | 24.3 µM (active)
N=C(N)c1ccc(OCCCCCOc2ccc(C(=N)N)cc2)cc1 | -16% | 
CC(C)CC(=O)Nc1n[nH]c2c1CN(C(=O)C1CCN(C)CC1)C2(C)C | 10.2% | 
